Assay [1] has as its system Plasmodium falciparum Sir2 (PF13_0152, Sir2A). Put plainly: pfSir2 binders on small-molecule microarrays, primary screen, biochemical, small-molecule microarray, 635 nm fluorescence (AID 1098).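 Further: score merges spot fluorescence intensity with its signal-to-noise ratio.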 The settings on record: small-molecule microarray binding, fluorescence 635 nm; higher = more signal.
Assay [2] in a line: small-molecule microarray binders of probe aDKK1, primary screen, biochemical, biotinylated probe, 635/667 nm fluorescence (AID 1099).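 Further: score merges 667nm spot fluorescence with signal to noise across triplicate slides; reference of the scale not given here.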 The following applies: higher = more signal.
Assay [3] is described as follows: small-molecule microarray binders of probe aCHRDL2, primary screen, biochemical, biotinylated probe, 635/667 nm fluorescence (AID 1100). The following applies: higher = more signal.
The nature of assay [4]: splicing luciferase reporter signal modulators, primary screen, spliceosome inhibition project, cell-based, HEK293, splice +/- reporter (AID 1101).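 Further: HEK293 cells carrying a splicing-competent luciferase reporter gene; test concentration not given here.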 The settings on record: luminescence, 24 h, higher = more signal, called active from +8 up or from −8 down. For orientation: In a reporter assay the amount or activity of a reporter protein is the signal.
Assay [5] addresses Fibroblast growth factor 10 (Homo sapiens) (UniProt O15520). Put plainly: FGF10 binders on small-molecule microarrays, primary screen, biochemical, small-molecule microarray, 635 nm fluorescence (AID 1102). The settings on record: FGF10 binding, fluorescence 635 nm, higher = more signal.
The subject of assay [6] is glycogen synthase kinase-3 (GSK3A per assay name; protocol says GSK3B). Put plainly: GSK3 binders on small-molecule microarrays, primary screen, biochemical, small-molecule microarray, 635 nm fluorescence, GSK3A (AID 1103). Further: the record names both GSK3A and GSK3B. The following applies: small-molecule microarray binding, fluorescence 635 nm; higher = more signal.
Assay [7] deals with Epidermal growth factor receptor (Homo sapiens) (UniProt P00533). As to the kind of experiment: EGFR binders on small-molecule microarrays, primary screen, biochemical, small-molecule microarray, 635 nm fluorescence (AID 1104).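 Further: score merges 667 nm emission intensity with spot signal to noise over triplicate slides.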 The following applies: EGFR binding, higher = more signal.
Chain of Epidermal growth factor receptor (Homo sapiens) (P00533 whole entry, looked up): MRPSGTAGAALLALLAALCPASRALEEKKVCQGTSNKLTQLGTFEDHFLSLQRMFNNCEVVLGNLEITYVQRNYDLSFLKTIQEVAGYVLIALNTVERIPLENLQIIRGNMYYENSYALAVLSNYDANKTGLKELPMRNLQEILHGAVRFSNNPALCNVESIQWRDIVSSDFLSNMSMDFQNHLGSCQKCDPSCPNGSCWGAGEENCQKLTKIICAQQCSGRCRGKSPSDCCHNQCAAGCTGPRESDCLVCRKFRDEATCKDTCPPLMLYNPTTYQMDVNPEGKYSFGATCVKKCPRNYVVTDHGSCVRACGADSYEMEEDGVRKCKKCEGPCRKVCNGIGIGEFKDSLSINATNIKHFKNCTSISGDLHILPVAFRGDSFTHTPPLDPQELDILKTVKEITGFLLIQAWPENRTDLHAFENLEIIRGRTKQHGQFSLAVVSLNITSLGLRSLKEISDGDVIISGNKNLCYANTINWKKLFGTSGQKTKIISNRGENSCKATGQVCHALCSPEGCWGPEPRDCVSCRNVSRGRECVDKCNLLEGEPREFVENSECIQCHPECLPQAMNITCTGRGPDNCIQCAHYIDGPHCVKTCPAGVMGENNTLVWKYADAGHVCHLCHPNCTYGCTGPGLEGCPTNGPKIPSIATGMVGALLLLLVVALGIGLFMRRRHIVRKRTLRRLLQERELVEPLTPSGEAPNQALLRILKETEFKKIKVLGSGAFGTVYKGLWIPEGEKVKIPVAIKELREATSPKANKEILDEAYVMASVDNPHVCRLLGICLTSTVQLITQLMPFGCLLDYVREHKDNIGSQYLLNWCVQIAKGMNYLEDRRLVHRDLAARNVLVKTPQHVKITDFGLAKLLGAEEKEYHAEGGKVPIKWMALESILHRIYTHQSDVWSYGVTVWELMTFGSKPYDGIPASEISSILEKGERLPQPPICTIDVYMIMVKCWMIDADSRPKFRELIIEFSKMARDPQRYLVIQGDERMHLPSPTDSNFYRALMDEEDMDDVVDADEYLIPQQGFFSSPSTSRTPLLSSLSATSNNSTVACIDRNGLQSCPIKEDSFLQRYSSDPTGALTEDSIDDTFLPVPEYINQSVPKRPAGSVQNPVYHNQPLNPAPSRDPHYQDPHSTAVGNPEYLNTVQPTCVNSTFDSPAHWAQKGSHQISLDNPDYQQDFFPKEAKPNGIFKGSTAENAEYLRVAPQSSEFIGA
In assay [8] the target is Follistatin-related protein 3 (Homo sapiens) (UniProt O95633). Put plainly: FSTL3 binders on small-molecule microarrays, primary screen, biochemical, small-molecule microarray, 635 nm fluorescence (AID 1105).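 Further: score merges emission near 667 nm and signal to noise per printed spot across three slides.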 The following applies: FSTL3 binding, higher = more signal.
Chain of Follistatin-related protein 3 (Homo sapiens) (O95633 whole entry, looked up): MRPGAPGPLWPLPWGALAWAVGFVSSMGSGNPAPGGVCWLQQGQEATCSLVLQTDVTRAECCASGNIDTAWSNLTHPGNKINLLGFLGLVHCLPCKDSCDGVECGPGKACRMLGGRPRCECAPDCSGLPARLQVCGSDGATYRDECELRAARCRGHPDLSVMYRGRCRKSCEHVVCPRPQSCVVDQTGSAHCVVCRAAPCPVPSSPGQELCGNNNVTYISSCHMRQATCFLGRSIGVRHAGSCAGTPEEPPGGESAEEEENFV
For assay [9], the target named is Dickkopf-related protein 1 (Homo sapiens) (UniProt O94907). As to the kind of experiment: DKK1 binders on small-molecule microarrays, primary screen, biochemical, small-molecule microarray, 635 nm fluorescence scan (AID 1106).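 Further: score merges emission near 667 nm with signal to noise over three replicate slides.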 The following applies: DKK1 binding, higher = more signal.
Chain of Dickkopf-related protein 1 (Homo sapiens) (O94907 whole entry, looked up): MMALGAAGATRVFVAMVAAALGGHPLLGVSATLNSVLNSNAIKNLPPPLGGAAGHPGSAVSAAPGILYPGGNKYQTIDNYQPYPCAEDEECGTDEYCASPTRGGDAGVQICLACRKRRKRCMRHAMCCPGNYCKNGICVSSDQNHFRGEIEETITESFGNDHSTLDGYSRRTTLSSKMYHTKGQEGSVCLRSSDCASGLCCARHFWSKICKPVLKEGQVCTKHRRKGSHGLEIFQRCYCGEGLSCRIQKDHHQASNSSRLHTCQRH
Assay [10] has as its system Inhibin beta A chain (activin A). As to the kind of experiment: INHBA (activin A) binders on microarrays, primary screen, biochemical, small-molecule microarray, 635 nm fluorescence scan (AID 1107).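 Further: mouse activin A protein probed at 4.33 µg/mL on printed slides; score merges bound-protein fluorescence near 667 nm with spot signal-to-noise.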 The following applies: small-molecule microarray binding, higher = more signal.

Molecules are shown by their SMILES. Active and inactive are the calls of the source.

Chain of Fibroblast growth factor 10 (Homo sapiens) (O15520 whole entry, looked up): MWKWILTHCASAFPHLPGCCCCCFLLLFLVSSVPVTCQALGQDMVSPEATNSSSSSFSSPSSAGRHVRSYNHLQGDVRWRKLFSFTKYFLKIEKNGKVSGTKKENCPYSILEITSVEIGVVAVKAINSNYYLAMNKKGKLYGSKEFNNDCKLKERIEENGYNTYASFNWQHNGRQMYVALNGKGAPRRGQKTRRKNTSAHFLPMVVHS

For `C=C[C@@H](C)[C@H](O)c1ccc(OCCO)cc1`, the composite z-score in assay [1] is -0.112; in [2], -0.234; in [3], 0.825; in [5] it was -1.57; in [6] it was -1.25; in [7], -2.14. The composite z-score in assay [8] was -1.71; in [9] it was -1.5; in assay [10], -1.57. Further, in assay [4], the z-score was -0.474 (inactive).

Consider `Cc1cccc([C@H]2C[C@H]3C(I)=C[C@@H]2C(=O)[C@]32CO2)c1`, for which the composite z-score in assay [1] was -0.636; in assay [2], -0.251; in [3], 0.154; in [5], 0.575; in assay [6] it was -0.499; in [7], -0.0512. Besides, the composite z-score worked out at 0.445 in assay [8], 0.125 in assay [9] and 1.03 in assay [10]. In addition, the z-score in assay [4] is -1.48 (inactive).

On to `CN(C)C(=O)[C@@]1(Cc2ccccc2N=[N+]=[N-])N=C(c2ccc(OCCCO)cc2)O[C@H]1c1ccccc1`, for which the composite z-score in assay [1] is 1.36; in [2], 0.605; in assay [3] it was 1.35; in [5], 0.607; in [6], 1.22; in [7], -0.103. Further, the composite z-score in assay [8] was 0.465; in assay [9], -0.217; in assay [10] it was 0.787. For the same compound, in assay [4], the z-score is 0.22 (inactive).

Consider `CN1C(=O)[C@@]2(Cc3ccccc3)N=C(c3ccc(OCCCO)cc3)O[C@H]2c2ccccc21`, for which the composite z-score in [1] is 0.318; in [2] it was 0.428; in assay [3], 1.02; in assay [5], 1.3; in assay [6] it was 1.32; in assay [7], 0.261. The composite z-score stood at 1.11 in [8], 0.191 in [9] and 1.16 in assay [10]. In addition, the z-score in assay [4] was -0.528 (inactive).

As for `COC(=O)[C@@]1(Cc2ccc(F)cc2)[C@H]2c3cc(C(=O)N4CCCC4)n(CC4CC4)c3C[C@H]2CN1C(=O)c1ccccc1`, the composite z-score in assay [1] worked out at 1.4; in assay [2], 1.15; in assay [3] it was 1.3; in assay [5], 0.692; in assay [6] it was 0.621; in assay [7] it was 0.915. The composite z-score was 0.466 in assay [8], 0.0587 in [9] and 0.789 in assay [10]. Moreover, the z-score in [4] is -0.761 (inactive).

With `CCCCC(=C=CC[C@H](O)c1ccc(OCCO)cc1)C[C@H](O)c1cc(Cl)cc(Cl)c1O`, the composite z-score is 1.06 in assay [1]; -0.0865 in [2]; 0.218 in [3]; 1.35 in assay [5]; 0.11 in [6]; -0.0609 in assay [7]. Also, the composite z-score in assay [8] amounted to 0.17; in [9], 0.193; in assay [10], 0.813. Further, the z-score in assay [4] was -0.321 (inactive).

For the compound `COC(=O)[C@@]1(Cc2ccc(OC)cc2)[C@H]2c3cc(C(=O)N4CCCC4)n(Cc4cc(C)n(C)n4)c3C[C@H]2CN1C(=O)c1ccccc1`, the composite z-score in [1] was 1.74; in [2] it was 1.26; in assay [3], 1.17; in assay [5], 1.32; in assay [6], 0.666; in [7] it was -0.158. For the same compound, the composite z-score in assay [8] was 0.0098; in assay [9], -0.712; in assay [10], 0.104. The z-score in [4] is 0.317 (inactive).

For the compound `CC(C)CNC(=O)[C@@]1(C)c2ccccc2C(=O)N(Cc2cc(C(F)(F)F)cc(C(F)(F)F)c2)[C@H]1c1ccc(CO)cc1`, the composite z-score in assay [1] is 0.386; in [2], -0.147; in assay [3] it was 0.587; in [5] it was -0.631; in assay [6], -1.02; in [7] it was -0.647. In addition, the results for the composite z-score in [8], in assay [9] and in assay [10] were -0.522, -0.6 and 0.32, respectively. For the same compound, in assay [4], the z-score was 0.0167 (inactive).

For the compound `C=CCN1C(=O)[C@]2(O[C@H](CCO)[C@@H]([Si](C)(C)c3ccc(OC)cc3)[C@@H]2C)c2cc(N3C(=O)COc4ccccc43)ccc21`, the composite z-score in assay [1] was 0.529; in [2], -0.113; in assay [3] it was 0.33; in [5], 0.74; in assay [6] it was 0.195; in assay [7] it was 0.0364. Further, the composite z-score in assay [8] is 0.4; in [9] it was -0.207; in assay [10] it was 0.378. Moreover, the z-score in [4] was -3.03 (inactive).

In the case of `COCCOC(=O)N1C(=O)[C@@]2(c3ccccc31)[C@H](c1ccccc1OCCO)N1[C@H](c3ccccc3)[C@H](c3ccccc3)OC(=O)[C@H]1[C@@H]2C(N)=O`, the composite z-score in assay [1] was 1.28; in [2], 0.701; in assay [3], 0.74; in assay [5], 1.2; in assay [6], 1.25; in assay [7] it was 0.888. The results for the composite z-score in assay [8], in assay [9] and in [10] were 1.43, 1.16 and 0.186, respectively. Besides, the z-score in assay [4] was -2.08 (inactive).

For `COCCCNC(=O)[C@@]1(Sc2ccc(C)cc2)CC(=O)N(Cc2ccccc2Cl)[C@@H]1c1ccc(CO)cc1I`, the composite z-score in [1] was 0.515; in assay [2] it was 0.0057; in assay [3] it was 0.791; in assay [5], -0.668; in assay [6] it was -1.05; in assay [7], -1.29. Also, the composite z-score in [8] is -0.491; in assay [9], -1.12; in [10], 0.45. The z-score in assay [4] was -0.529 (inactive).

As for `CCc1cccc(NC(=O)O[C@H]2[C@H](OC(=O)Nc3ccccc3)[C@H](OC(=O)Nc3ccccc3)[C@@H](OC)O[C@@H]2CO)c1`, the composite z-score in assay [1] was 1.41; in assay [2], 0.22; in [3], 0.55; in [5], 1.51; in assay [6], 1.24; in [7], -0.0045. Moreover, the composite z-score was 0.833 in [8], -0.186 in assay [9] and 0.444 in assay [10]. Besides, the z-score in assay [4] is -0.376 (inactive).

In the case of `COCCOC(=O)N1C(=O)[C@@]2(c3cc(C#CCCO)ccc31)[C@H](c1ccccc1OCCO)N1[C@H](c3ccccc3)[C@H](c3ccccc3)OC(=O)[C@H]1[C@@H]2C(=O)N1CCCCCCC1`, the composite z-score in assay [1] turned out to be 1.69; in assay [2], 2.28; in assay [3], 1.36; in [5] it was 0.743; in assay [6] it was 1.08; in assay [7] it was 0.965. In addition, the composite z-score in [8] came to 1.53; in [9], 1.31; in assay [10], 1.6. In addition, the z-score in [4] is -0.532 (inactive).

With `O=C1OCC=C[C@H]2OC34C=CCN(c5ccc6ccccc6c5)C(=O)[C@H]3N(CCCCCO)C(=O)[C@@H]4[C@@H]12` (stereo not given in full), the composite z-score in [1] is 1.88; in assay [2] it was 0.07; in assay [3], 0.878; in [5] it was -1.17; in assay [6], -1.55; in assay [7], -1.44. Moreover, the composite z-score was -1.56 in assay [8], -1.41 in assay [9] and -0.255 in assay [10]. Moreover, the z-score in [4] is -0.57 (inactive).

(Values after PubChem BioAssay.)
